Activity calls are given as the source filed them. The calls were made as follows: active = hit-call score of the fitted dose curve at least 0.9, where 1 is the maximum; inactive = score below 0.9.
Columns and labels:
[1] = ATG_E_Box_CIS: Attagene CIS-FACTORIAL HepG2 Assay for human Enhancer Box (E-box) (AID 2282936); details: HepG2 E-box cis-reporter transcription, actives raise or lower the signal
Outline: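 E-box-driven reporter transcripts measured in transiently transfected HepG2 after 24 h exposure: RNA reverse-transcribed, PCR-amplified, fluorescently labelled, digested and resolved by capillary electrophoresis. Gain or loss relative to DMSO.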

[2] = ATG_M_61_CIS: Attagene CIS-FACTORIAL HepG2 Assay for M61 Transcription Factor (Internal Marker) (AID 2282937); details: HepG2 Attagene CIS-FACTORIAL M61 internal marker reporter; actives raise or lower the signal
Outline: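 Background-control endpoint: HepG2 cells with cis-regulated reporter constructs, 24 h exposure, reporter mRNA detected via fluorescent primer extension and capillary electrophoresis; values from bidirectional fitting with DMSO baseline.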

[3] = ATG_EGR_CIS: Attagene CIS-FACTORIAL HepG2 Assay for human Early Growth Response 1 (EGR1) (AID 2282938); details: HepG2 Attagene CIS-FACTORIAL EGR reporter mRNA; actives raise or lower the signal
Outline: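 Endpoint derived by bidirectional fitting versus DMSO vehicle. Method: cis-promoter reporter units transfected into HepG2, 24 h dosing, RNA isolation, RT-PCR with 6-FAM primer extension and HpaI digestion, then capillary electrophoresis fluorescence detection.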

[4] = ATG_Ets_CIS: Attagene CIS-FACTORIAL HepG2 Assay for human Erythroblast Transformation Specific (ETS) (AID 2282941); details: HepG2 ETS cis-reporter transcription, actives raise or lower the signal
Outline: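 RT-PCR/capillary electrophoresis fluorescence read-out of reporter mRNA; HepG2 transient multi-reporter transfection; 24 h compound exposure; gain or loss of signal fitted bidirectionally relative to DMSO.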

[5] = biological target: Hepatocyte nuclear factor 3-beta (Homo sapiens) (UniProt Q9Y261); test: ATG_FoxA2_CIS: Attagene CIS-FACTORIAL HepG2 Assay for human Forkhead box A2 (FOXA2) (AID 2282942); details: HepG2 cis-reporter transcription factor activity, 24 h; actives raise or lower the signal
Hepatocyte nuclear factor 3-beta (Homo sapiens), sequence (Q9Y261 whole entry, looked up): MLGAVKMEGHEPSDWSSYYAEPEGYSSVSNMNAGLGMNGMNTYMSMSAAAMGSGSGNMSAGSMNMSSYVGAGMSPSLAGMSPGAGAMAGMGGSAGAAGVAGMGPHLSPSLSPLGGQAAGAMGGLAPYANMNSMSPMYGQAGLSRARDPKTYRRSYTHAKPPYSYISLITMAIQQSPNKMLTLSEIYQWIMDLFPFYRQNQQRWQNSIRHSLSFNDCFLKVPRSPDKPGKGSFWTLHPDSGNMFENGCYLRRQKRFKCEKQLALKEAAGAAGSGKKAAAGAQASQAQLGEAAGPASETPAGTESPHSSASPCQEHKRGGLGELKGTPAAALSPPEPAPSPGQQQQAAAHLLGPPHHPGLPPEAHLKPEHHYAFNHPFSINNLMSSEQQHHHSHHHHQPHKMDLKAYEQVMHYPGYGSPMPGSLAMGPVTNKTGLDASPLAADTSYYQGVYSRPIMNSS
Outline: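 Measured: reporter mRNA induction or loss in HepG2 transiently carrying multiple cis-regulated reporter units, 24 h after dosing. Quantified by RT-PCR plus capillary electrophoresis, normalised to DMSO.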

[6] = ATG_FoxO_CIS: Attagene CIS-FACTORIAL HepG2 Assay for human Forkhead box O (FoxO) (AID 2282943); details: HepG2 Attagene cis-reporter, FoxO element, mRNA; actives raise or lower the signal
Outline: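 Human hepatoma HepG2 cells carry transiently introduced reporter transcription units controlled by cis promoter elements. Chemical treatment lasted 24 h, and mRNA signal was compared with DMSO.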

[7] = ATG_GATA_CIS: Attagene CIS-FACTORIAL HepG2 Assay for human GATA Binding Protein (AID 2282944); details: HepG2 GATA cis-element reporter, Attagene multiplex mRNA; actives raise or lower the signal
Outline: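 HepG2 cells transiently transfected with multiplexed cis-element reporter units measure endogenous GATA activity; after 24 h compound exposure, reporter mRNA quantified by RT-PCR and capillary electrophoresis. Changes fitted in both directions vs DMSO.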

[8] = ATG_GLI_CIS: Attagene CIS-FACTORIAL HepG2 Assay for human Zinc Finger Protein GLI1 (AID 2282945); details: HepG2, Attagene cis-factorial reporter mRNA, GLI element; actives raise or lower the signal
Outline: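 Bidirectional curve fits relative to DMSO, using reporter mRNA levels from RT-PCR plus capillary electrophoresis. Cells were HepG2 transiently carrying cis-regulated reporter constructs, harvested 24 h after dosing.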

[9] = ATG_GRE_CIS: Attagene CIS-FACTORIAL HepG2 Assay for human Glucocorticoid Response Elements (GRE) (AID 2282947); details: HepG2 GRE cis-reporter, Attagene multiplex mRNA; actives raise or lower the signal
Outline: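 Reporter transcripts read by RT-PCR with capillary electrophoresis fluorescence after a 24 h chemical exposure of HepG2 cells transiently transfected with multiple cis-element reporter units. Gain or loss fitted against DMSO.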

[10] = ATG_ISRE_CIS: Attagene CIS-FACTORIAL HepG2 Assay for human Interferon Regulatory Factor 1 (IRF1) binding to an Interferon-Stimulated Response Element (ISRE) (AID 2282948); details: HepG2 ISRE cis-reporter (Attagene), mRNA transcription readout; actives raise or lower the signal
Outline: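 Read-out: fluorescent RT-PCR products resolved by capillary electrophoresis, reporting endogenous transcription factor activity via ISRE-driven reporter mRNA in transfected HepG2 cells dosed for 24 h; gain or loss fitted relative to DMSO.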

[11] = ATG_M_32_CIS: Attagene CIS-FACTORIAL HepG2 Assay for M32 Transcription Factor (Internal Marker) (AID 2282949); details: HepG2 Attagene cis-factorial M32 reporter, mRNA; actives raise or lower the signal;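 also: background control marker of the multiplexed CIS panel rather than a real target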
Outline: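 HepG2 human liver cells transiently transfected with cis-promoter-driven multiple reporter transcription units, dosed 24 h. Reporter mRNA quantified by RT-PCR, FAM-labelled primer extension, HpaI digest and capillary electrophoresis; bidirectional fit versus DMSO baseline.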

[12] = ATG_M_06_CIS: Attagene CIS-FACTORIAL HepG2 Assay for M06 Transcription Factor (Internal Marker) (AID 2282950); details: HepG2 Attagene CIS-FACTORIAL M06 internal marker reporter; actives raise or lower the signal
Outline: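 Internal background marker within multiplexed cis-reporter HepG2 system. Cells transiently transfected, dosed 24 h; reporter mRNA measured by RT-PCR, HpaI digestion and capillary electrophoresis. Bidirectional fit relative to DMSO.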

[13] = biological target: Hepatocyte nuclear factor 6 (Homo sapiens) (UniProt Q9UBC0); test: ATG_HNF6_CIS: Attagene CIS-FACTORIAL HepG2 Assay for human Hepatocyte Nuclear Factor 6 (HNF6) (AID 2282952); details: HepG2 Attagene cis-factorial HNF6 reporter transcription; actives raise or lower the signal
Hepatocyte nuclear factor 6 (Homo sapiens), sequence (Q9UBC0 whole entry, looked up, the tested form may be a part): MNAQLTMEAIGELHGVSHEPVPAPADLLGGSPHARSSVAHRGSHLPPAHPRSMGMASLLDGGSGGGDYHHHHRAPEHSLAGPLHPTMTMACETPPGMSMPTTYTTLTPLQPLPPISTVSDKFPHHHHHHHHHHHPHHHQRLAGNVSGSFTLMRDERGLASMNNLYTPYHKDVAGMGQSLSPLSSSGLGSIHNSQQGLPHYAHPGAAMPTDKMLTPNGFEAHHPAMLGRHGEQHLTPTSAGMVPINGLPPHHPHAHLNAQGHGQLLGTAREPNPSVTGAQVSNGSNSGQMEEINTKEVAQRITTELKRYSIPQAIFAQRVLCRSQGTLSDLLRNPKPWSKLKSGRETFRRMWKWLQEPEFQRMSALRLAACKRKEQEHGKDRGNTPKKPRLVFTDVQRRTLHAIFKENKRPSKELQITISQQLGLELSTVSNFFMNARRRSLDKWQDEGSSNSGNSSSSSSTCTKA
Outline: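 Using cis-element reporters in HepG2 liver cells, the assay tracks endogenous factor-driven transcription 24 h post-dosing. Signal comes from 6-FAM-labelled, HpaI-digested RT-PCR fragments, with gain or loss scored against DMSO.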

[14] = biological target: Heat shock factor protein 1 (Homo sapiens) (UniProt Q00613); test: ATG_HSE_CIS: Attagene CIS-FACTORIAL HepG2 Assay for human Heat Shock Transcription Factor 1 (HSE) (AID 2282953); details: HepG2 HSE cis-reporter, Attagene RNA transcription; actives raise or lower the signal
Heat shock factor protein 1 (Homo sapiens), sequence (Q00613 whole entry, looked up): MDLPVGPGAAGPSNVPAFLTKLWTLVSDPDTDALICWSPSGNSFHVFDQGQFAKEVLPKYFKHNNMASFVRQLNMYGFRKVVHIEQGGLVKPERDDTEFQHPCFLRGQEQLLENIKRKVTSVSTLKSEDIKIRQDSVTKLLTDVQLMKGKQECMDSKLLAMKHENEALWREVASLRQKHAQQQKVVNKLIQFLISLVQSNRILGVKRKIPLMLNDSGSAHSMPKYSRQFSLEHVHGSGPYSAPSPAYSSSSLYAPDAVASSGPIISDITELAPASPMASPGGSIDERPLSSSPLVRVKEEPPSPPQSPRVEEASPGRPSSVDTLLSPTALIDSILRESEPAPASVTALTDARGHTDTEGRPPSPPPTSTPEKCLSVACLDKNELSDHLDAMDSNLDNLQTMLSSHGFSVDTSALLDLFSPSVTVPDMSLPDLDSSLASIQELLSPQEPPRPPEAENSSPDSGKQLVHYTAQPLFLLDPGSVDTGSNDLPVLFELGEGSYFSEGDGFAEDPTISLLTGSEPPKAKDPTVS
Outline: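 HepG2 cells transfected with cis-promoter reporter units sensing endogenous transcription factor activity; reporter mRNA quantified 24 h post-dose by RT-PCR and capillary electrophoresis of 6-FAM-labelled products. Bidirectional fitting against DMSO.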

[15] = biological target: Hypoxia-inducible factor 1-alpha (Homo sapiens) (UniProt Q16665); test: ATG_HIF1a_CIS: Attagene CIS-FACTORIAL HepG2 Assay for human Hypoxia Inducible Factor 1 (HIF1A) (AID 2282951); details: HepG2 Attagene cis-factorial HIF1a reporter transcription; actives raise or lower the signal
Hypoxia-inducible factor 1-alpha (Homo sapiens), sequence (Q16665 whole entry, looked up): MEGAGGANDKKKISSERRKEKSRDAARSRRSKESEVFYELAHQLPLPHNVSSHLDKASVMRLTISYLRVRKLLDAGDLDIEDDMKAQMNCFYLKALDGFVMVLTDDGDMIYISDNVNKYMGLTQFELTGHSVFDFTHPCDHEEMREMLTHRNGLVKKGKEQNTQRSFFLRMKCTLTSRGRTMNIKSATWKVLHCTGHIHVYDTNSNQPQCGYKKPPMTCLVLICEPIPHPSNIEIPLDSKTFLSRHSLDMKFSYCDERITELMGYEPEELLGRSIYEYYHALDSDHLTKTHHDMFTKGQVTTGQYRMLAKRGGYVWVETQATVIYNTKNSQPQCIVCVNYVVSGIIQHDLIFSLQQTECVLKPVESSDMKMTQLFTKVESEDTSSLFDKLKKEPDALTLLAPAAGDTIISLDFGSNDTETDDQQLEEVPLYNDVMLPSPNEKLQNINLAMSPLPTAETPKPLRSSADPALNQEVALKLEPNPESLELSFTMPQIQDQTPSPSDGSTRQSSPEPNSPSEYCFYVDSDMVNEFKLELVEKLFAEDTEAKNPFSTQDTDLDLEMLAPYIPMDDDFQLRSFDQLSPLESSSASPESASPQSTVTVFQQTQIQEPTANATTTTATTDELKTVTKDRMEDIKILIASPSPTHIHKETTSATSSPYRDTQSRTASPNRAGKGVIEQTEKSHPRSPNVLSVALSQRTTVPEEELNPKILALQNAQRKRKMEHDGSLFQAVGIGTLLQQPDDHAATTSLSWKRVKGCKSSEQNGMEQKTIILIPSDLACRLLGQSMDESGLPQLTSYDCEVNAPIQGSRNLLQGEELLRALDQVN
Outline: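 Dosed 24 h, transfected HepG2 cells yielded total RNA whose reporter transcripts were RT-PCR-amplified and sized by capillary electrophoresis using fluorescent labelling; DMSO defined baseline, with gain and loss of signal both fitted.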

[16] = ATG_MRE_CIS: Attagene CIS-FACTORIAL HepG2 Assay for human Metal Responsive Element (MRE) (AID 2282954); details: HepG2 MRE cis-reporter transcription, Attagene multiplex; actives raise or lower the signal
Outline: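 Endogenous MRE-dependent transcription read as reporter mRNA in transiently transfected human HepG2 cells at 24 h. RNA reverse-transcribed, PCR-amplified, labelled and resolved by capillary electrophoresis; gain or loss relative to DMSO.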

[17] = ATG_PBREM_CIS: Attagene CIS-FACTORIAL HepG2 Assay for human Phenobarbital-responsive Enhancer Module (PBREM) (AID 2282955); details: HepG2 PBREM cis-reporter, Attagene multiplexed transcription; actives raise or lower the signal
Outline: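 Transfected liver-derived HepG2 cells exposed 24 h; PBREM reporter transcript quantified via RT-PCR and capillary electrophoresis, with activity in either direction referenced to DMSO.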

Measured: AC50

O=C(O)c1cc(N=Nc2ccc(S(=O)(=O)Nc3ccccn3)cc2)ccc1O
inactive: [1] | [2] | [3] | [4] | [5] | [6] | [7] | [8] | [9] | [10] | [11] | [12] | [13] | [14]

CC(C)CCCCCCOC(=O)c1ccc(C(=O)OCCCCCCC(C)C)c(C(=O)OCCCCCCC(C)C)c1
inactive: [1] | [2] | [3] | [4] | [5] | [6] | [7] | [8] | [10] | [11] | [12] | [15] | [13] | [14] | [16] | [17]

CCCN(C1CCN(C(=O)C2CCNCC2)CC1)[C@@H]1CCc2ccc(OC)cc2C1
active: [1] 45.1 µM | [3] 100 µM | [6] 153 µM | [7] 152 µM | [8] 153 µM | [10] 90.6 µM | [17] 157 µM
inactive: [2] | [4] | [5] | [9] | [11] | [12] | [15] | [13] | [14]

O=C(CCCCCCCCc1cccnc1)N1CCC(C=C(c2ccccc2)c2ccccc2)CC1
active: [2] 59.8 µM | [3] 17 µM | [10] 16.7 µM | [12] 59.8 µM | [15] 1.37 µM | [13] 23.9 µM | [14] 15.9 µM | [16] 2.78 µM
inactive: [1] | [4] | [5] | [6] | [7] | [8] | [9] | [11]

From PubChem BioAssay (EPA / NIEHS)
